Laboratory results taken from PMC7819943, “Rice protein-binding microarrays: a tool to detect cis-acting elements near promoter regions in rice”.
In all, about 39,000 sequences were measured (“fluorescence intensity (a.u.)”: median about 4,300, highest 2% from about 39,000 on). Only a selection was taken, and the highest values are over-represented in it overall.

The sequences below were run against T1, OsSMF1 (Oryza sativa, UniProt Q6ZLB0 1-436) (assay: protein-binding microarray (RPBM); PBS, 2% BSA, 51.3 ng/ul salmon testes DNA, 50 uM zinc acetate, 200 nM TF, 25 C, 1 h; high values mean tight binding). Conditions: protein: recombinant; tags: N-terminal polyhistidine and DsRed monomer fusion (pET32a); chain copies: 2; label: CyDye5-dUTP incorporated in the synthesized complementary strand; 3' TTTTT single-stranded linker to array surface; dsDNA, one strand shown.
T1 sequence: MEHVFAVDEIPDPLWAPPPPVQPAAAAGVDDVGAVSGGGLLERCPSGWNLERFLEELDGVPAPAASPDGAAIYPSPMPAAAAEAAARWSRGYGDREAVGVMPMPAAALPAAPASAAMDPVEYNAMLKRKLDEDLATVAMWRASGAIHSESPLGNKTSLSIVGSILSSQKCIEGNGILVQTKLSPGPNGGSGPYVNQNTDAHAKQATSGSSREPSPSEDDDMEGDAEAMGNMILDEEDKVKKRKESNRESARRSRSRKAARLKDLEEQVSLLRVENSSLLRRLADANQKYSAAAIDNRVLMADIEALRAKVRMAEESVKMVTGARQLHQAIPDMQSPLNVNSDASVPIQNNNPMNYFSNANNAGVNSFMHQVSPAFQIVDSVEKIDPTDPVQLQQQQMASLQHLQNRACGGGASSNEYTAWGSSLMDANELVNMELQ
In short: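 Binding signal here means per-feature fluorescence intensity in arbitrary units. The values were read on an Axon 4000B scanner after a custom Agilent array, double-stranded by primer extension with Cy5-dUTP, was incubated with 200 nM protein at 25 °C for 1 h in PBS with 2% BSA, salmon testes DNA and 50 µM zinc acetate, then washed. The proteins were transcription factors with an N-terminal polyhistidine tag and DsRed, expressed in E. coli BL21-CodonPlus and purified on Ni–NTA.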
With “CGGCGAAGTAGCAAGGGTTGAGTCTGCATCATCAACCAATCGGAGTCACCTAGTGCAG” the binding signal was 3370 fluorescence intensity (a.u.). “CTCTGCTCTCAAATGCTCTGTGTGCGATCAGGTATTCATGCGGAGTCACCTAGTGCAG” was tested, and the binding signal was 3270 fluorescence intensity (a.u.). For “ACCATCTCTCTCTCTCTCTCTGCATGCATATCTTCTCCTCCGGAGTCACCTAGTGCAG”, the binding signal was 3210 fluorescence intensity (a.u.). In the case of “TGAGCTGCTTTTACACGTTGCTTTATTGACACTTGTTCACCGGAGTCACCTAGTGCAG”, the binding signal was 45500 fluorescence intensity (a.u.). With “CTATTGCAAATTGCAATGCTGTATATGCACTTCATTAGAACGGAGTCACCTAGTGCAG” the binding signal was 54100 fluorescence intensity (a.u.). In the case of “AGTGCTTTATTTTGCTGATTCATTGTTAAAATTGCCTCTACGGAGTCACCTAGTGCAG”, the binding signal was 5500 fluorescence intensity (a.u.). In the case of “AAAGGATGATATTTATTCGATCCTTGTTCGAATGTAGACTCGGAGTCACCTAGTGCAG”, the binding signal was 55700 fluorescence intensity (a.u.). With “ATTCGTCTGAAAATTGTGTTTCACATGCGTCATTTCTCTACGGAGTCACCTAGTGCAG” the binding signal was 5080 fluorescence intensity (a.u.). “GCTCGCCGGCCTCACCCTCAATACATGGTGATTCATCCGGCGGAGTCACCTAGTGCAG” was tested, and the binding signal was 3660 fluorescence intensity (a.u.). “CTTGAAGGAAAACAAGTATAAGGTTCATCCTCATCATCACCGGAGTCACCTAGTGCAG” was tested, and the binding signal was 3270 fluorescence intensity (a.u.). For “GTGCTGGCCAAATGGGCCGGGCCAAGGCCTCGGTAACCACCGGAGTCACCTAGTGCAG”, the binding signal was 42300 fluorescence intensity (a.u.). “TTGTTGAACTATAGGGTAGATGTGATATGTAAGAATTGCCCGGAGTCACCTAGTGCAG” was tested, and the binding signal was 3280 fluorescence intensity (a.u.). With “AGCTTCGGAGGCTGTACACGTAATGTGGTCGCTTGTTTGTCGGAGTCACCTAGTGCAG” the binding signal was 9220 fluorescence intensity (a.u.). For “TAGCCAGGAGGGAGGTGGCAAAACAGAATGATGGGAGGGACGGAGTCACCTAGTGCAG”, the binding signal was 3220 fluorescence intensity (a.u.). With “AACTAATGAATAGTGTGACGTATTGCCGAAATTTCTCAACCGGAGTCACCTAGTGCAG” the binding signal was 7380 fluorescence intensity (a.u.). For “GGCTATTGGGAGCCACGTCAGCCGGTGGCCTCCGCCATCGCGGAGTCACCTAGTGCAG”, the binding signal was 22600 fluorescence intensity (a.u.). For “CCACACACTTATGAACACGAGTACAGCCGATGCCCTATAACGGAGTCACCTAGTGCAG”, the binding signal was 3390 fluorescence intensity (a.u.). For “GCTGGGTTTTCGAGGAGGCCTGACTGGATCATACTCGACTCGGAGTCACCTAGTGCAG”, the binding signal was 3250 fluorescence intensity (a.u.). In the case of “AATAGCTCTCTCCTCAGTCTCTCACGGCCTCATCACCACCCGGAGTCACCTAGTGCAG”, the binding signal was 3170 fluorescence intensity (a.u.). In the case of “CGGGAGAGAGGATCGGGAGAGATAGGGTTAGGGTTAGGGTCGGAGTCACCTAGTGCAG”, the binding signal was 3320 fluorescence intensity (a.u.). “GATCTGACCTCCTCAGCCTCCTTCCCCAACTGTTCCACGCCGGAGTCACCTAGTGCAG” was tested, and the binding signal was 44800 fluorescence intensity (a.u.). “TTCTGATTAGGCTGCCACATTGGCGGCACGTGTGATAGCTCGGAGTCACCTAGTGCAG” was tested, and the binding signal was 45900 fluorescence intensity (a.u.). With “GATGGAGACCCTGTGCGAACTGACAGTAATAGGGCTGGAACGGAGTCACCTAGTGCAG” the binding signal was 39400 fluorescence intensity (a.u.). In the case of “AAAGCCTCGCCGCCATCTCTCTCCACCACCCAAAATTTCTCGGAGTCACCTAGTGCAG”, the binding signal was 35600 fluorescence intensity (a.u.). With “TACTTATCCAGATTCAAAAGATAAAATTTATTATATTATACGGAGTCACCTAGTGCAG” the binding signal was 12600 fluorescence intensity (a.u.). In the case of “GGTGGGGACCACCAGGACGGACGTGTAGGGCCTCCTGAAGCGGAGTCACCTAGTGCAG”, the binding signal was 4270 fluorescence intensity (a.u.). “GCCGCCGCCGCCGCCGCCGCCGCTGTGTGTACGACTACGACGGAGTCACCTAGTGCAG” was tested, and the binding signal was 3250 fluorescence intensity (a.u.). In the case of “TGTGTCATGGCTGATGTCAGCTCAGCATATATATATTCAGCGGAGTCACCTAGTGCAG”, the binding signal was 14900 fluorescence intensity (a.u.). In the case of “GTGCGGATGGGGAGGTGTGGTGGAAGGGTGGACAGTGGAGCGGAGTCACCTAGTGCAG”, the binding signal was 3410 fluorescence intensity (a.u.). “ATACGGCACCATTTACGTGTATATGTGTCGTACATGCATACGGAGTCACCTAGTGCAG” was tested, and the binding signal was 3470 fluorescence intensity (a.u.). With “AGGGCGAGGAGGCGCTTGAGGGCGTCGAGCTTGTCGGCATCGGAGTCACCTAGTGCAG” the binding signal was 28400 fluorescence intensity (a.u.). With “GTCTGGAGAGCCAGAGGAGAGGAGTAGCGGACGCGGTGCCCGGAGTCACCTAGTGCAG” the binding signal was 26700 fluorescence intensity (a.u.). In the case of “ACCCAAAGCCACCCGCAACAACCGACGACGACGACGACCGCGGAGTCACCTAGTGCAG”, the binding signal was 24100 fluorescence intensity (a.u.). With “ATCTAGACACGCGCGCGCGCGCGCACATATATATATATATCGGAGTCACCTAGTGCAG” the binding signal was 42600 fluorescence intensity (a.u.). With “GGAAGCGCCAGCCAGCGCTCGCCGTTGTCACCTGTCACACCGGAGTCACCTAGTGCAG” the binding signal was 3480 fluorescence intensity (a.u.). With “GCGGCTGAATTAATCTCCATCTGGCGAGCATCCACATCCTCGGAGTCACCTAGTGCAG” the binding signal was 52300 fluorescence intensity (a.u.). “ATAAAGAATATGTAGAATTGGAACTATGCTAAGAGAAGAGCGGAGTCACCTAGTGCAG” was tested, and the binding signal was 3280 fluorescence intensity (a.u.). With “CCGCACGCGCTCCCTTCACCCACCTCGATCGAGCTCCATGCGGAGTCACCTAGTGCAG” the binding signal was 3570 fluorescence intensity (a.u.). “CGTGGCACTTAGCGATGAGTGCTGTCGTCAGTAGCAATCCCGGAGTCACCTAGTGCAG” was tested, and the binding signal was 4620 fluorescence intensity (a.u.). “ACCTTGAGTTTGAGTGCGATTCCTCCCTTCTTTCGGTCACCGGAGTCACCTAGTGCAG” was tested, and the binding signal was 21100 fluorescence intensity (a.u.). For “GCTTAATAAATTCGTCTCGCGGTTTAATGTTGGATTCTGTCGGAGTCACCTAGTGCAG”, the binding signal was 3670 fluorescence intensity (a.u.). “ACATATAATTGCCACGTCAGCGCCACATCAATGCCACGTGCGGAGTCACCTAGTGCAG” was tested, and the binding signal was 26100 fluorescence intensity (a.u.). With “CTCCGTTGTGCTCTGTCTCTCTACCGCCACCATCCACTGCCGGAGTCACCTAGTGCAG” the binding signal was 39200 fluorescence intensity (a.u.).
